# Among all 2,200 compounds or so, about 1,200 (55%) were called active. The set was probably picked from earlier hits. The list shows a part of the results. Unmarked numbers belong to inactive results. No cut-off is given here; in the data, nearly all actives have IC50 up to about 92 µM.
# Assay: counter assay for TAg ATPase ADP read-out – biochemical, ADP-Hunter, fluorescence, counter-screen (AID 2501);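 note: purified T antigen ATPase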;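 for inhibition: 0% = enzyme with vehicle and 100% = reference inhibitor wells; higher means more inhibition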
# Conditions: series mostly up to 100 µM; inhibition: at the top concentration
SMILES,IC50,inhibition
Cc1ccc(/C=N/N2C(=O)c3ccccc3NC2c2ccc(C)cc2)cc1 (stereo unspecified),–,-27.4%
COc1cccc(CN2CCN(Cc3nc(-c4cccs4)oc3C)CC2CCO)c1 (stereo unspecified),< 1.56 µM (active),–
COc1c(F)c(F)c(C(=O)O)c(Nc2ccc(C)cc2)c1F,–,-10%
CCCCn1c(N)c(N(CCOC)C(=O)c2cccc(S(=O)(=O)N(C)c3ccccc3)c2)c(=O)[nH]c1=O,–,-20%
N#C/C(=C\c1ccccc1OCc1ccc(C(=O)O)cc1)C(=O)Nc1ccc(O)cc1,5.71 µM (active),–
CSc1ccc(CCNC(=O)C2CCCN(S(=O)(=O)N3CCOCC3)C2)cc1 (stereo unspecified),–,-1.03%
CCN(CC)CCCN(C(=O)c1cccs1)c1nc(-c2ccc(OC)cc2)cs1,–,-6.38%
Nc1ccc(Sc2ccccc2CC(=O)O)cc1,16.9 µM (active),–
CC(C)S(=O)(=O)C1=NSC2=NC(=O)/C(=C\c3ccc(-c4ccccc4)o3)C(=N)N21,–,1.67%
COc1cc(/C=N\NC(=O)CC(=O)NCCc2ccccc2)ccc1O,3.22 µM (active),–
CCN(CC)c1ccc(NC(=O)C2CC(=O)N(Cc3ccccc3)C2)cc1 (stereo unspecified),5.88 µM (active),–
Cc1cc(=O)[nH]c2ccc(S(=O)(=O)Nc3ccc(O)cc3)cc12,7.34 µM (active),–
Cc1[nH]nc(Nc2ccc(O)cc2)c1[N+](=O)[O-],3.93 µM (active),–
COc1ccc(N2C3=C(CC4=C2CCCC4=O)C(=O)CCC3)cc1,–,19.4%
Cc1ccc2cc3c(N)[nH]nc3nc2c1,6.56 µM (active),–
COc1cc(/C=C2\SC(N)=NC2=O)ccc1O,4.85 µM (active),–
CN(C)c1ccc(N=c2sc3ccccc3n2C)cc1,7.65 µM (active),–
Nc1cnc(Nc2ccc(Br)cc2)nc1N,12.1 µM (active),–
O=c1oc2cc(O)ccc2s1,11.8 µM (active),–
CCOc1ccc(N2Nc3n[nH]c(N)c3N2)cc1,5.65 µM (active),–
O=c1cc(-c2ccc(O)cc2)oc2cc(O)c(C3OC(CO)C(O)C(O)C3O)c(O)c12 (stereo unspecified),18.6 µM (active),–
COc1ccc(NCC(O)Cn2cnc3c2c(=O)n(C)c(=O)n3C)cc1 (stereo unspecified),6.13 µM (active),–
O=C1NC(=S)CN1c1ccccc1,–,11.1%
CCCSc1nc(O)c(C(c2ccc(OC)c(O)c2)c2c(O)nc(SCCC)n(C)c2=O)c(=O)n1C,–,-8.35%
COCc1cc(=O)n2[nH]c(-c3ccsc3-n3c(C)ccc3C)cc2n1,–,-28.4%
Cc1ccc(/C=c2\sc3nc(-c4ccco4)nn3c2=O)o1,–,21.2%

SMILES,IC50,inhibition
COc1cc(C=O)c(Cl)cc1OCC(N)=O,–,-17.1%
Nc1ccccc1-c1nc2ccccc2s1,–,-0.48%
Cc1nn(CC(=O)Nc2ccc(N(C)C)cc2)c(C)c1[N+](=O)[O-],5.17 µM (active),–
COc1cc([N+](=O)[O-])cc(/C=N/NC(=O)CC#N)c1O,–,-12.9%
O=C(COc1ccccc1[N+](=O)[O-])N/N=C/c1ccc(O)cc1,6.73 µM (active),–
CCS(=O)(=O)c1nc(S(=O)(=O)c2ccc(Cl)cc2)c(NCc2ccccn2)s1,–,-28.7%
Cc1ccc(Nc2nc(-c3ccc(O)c(O)c3)cs2)nc1,8.68 µM (active),–
Cc1ccc(CNC(=O)C2CC(c3ccccc3[N+](=O)[O-])=NO2)cc1 (stereo unspecified),–,4.09%
O=Cc1coc2c(ccc3ccccc32)c1=O,10.1 µM (active),–
CC(=O)Nc1ccc(S(=O)(=O)Nc2nc3ccccc3nc2Nc2ccc(N)cc2)cc1,5.8 µM (active),–
O=C1CC(c2ccc(O)c(O)c2)Oc2c1ccc(O)c2O (stereo unspecified),13.6 µM (active),–
CC(C)(C)NC(=O)NC(=O)CN1CCN(c2ccc(O)cc2)CC1,4.89 µM (active),–
Cc1ccc(C2=NOC(=O)/C2=C\c2ccc(C)o2)cc1,–,-0.53% [at 50 µM]
Cc1cccc(N2NC(=O)/C(=C/c3ccc(-c4ccc(Cl)c(C(=O)O)c4)o3)C2=O)c1,31.9 µM (active),–
CCN(c1ccccc1)S(=O)(=O)c1ccc(Cl)c(NC(=O)COC(=O)c2cc(O)c3ccccc3c2O)c1,–,-35.6%
CCOc1cc(/C=C2\SC(=NC)N(C)C2=O)cc(Cl)c1OC(C)=O,–,6.15%
Cc1ccc(NC(=O)C(CC(C)C)NC(N)=O)cc1Cl (stereo unspecified),–,-6.45%
O=C(CSc1nc2ccccc2n1CCc1ccccc1)c1ccc(O)c(O)c1,43.4 µM (active),–
CC(C)(C)c1ccc(-c2nc(O)c(CC(=O)O)s2)cc1,–,26.8%
COCCCNc1nnc(Cc2ccc(Cl)cc2)c(=O)[nH]1,–,1.77%
CC(Nc1ccc(N2CCOCC2)cc1)C(=O)N1c2ccccc2CC1C (stereo unspecified),8.86 µM (active),–
COC1=C/C(=C/c2c(N)n3nc(CC(=O)N4CCCCC4)sc3nc2=O)C=CC1=O,7.89 µM (active),–
CCS(=O)(=O)C1=NN2C(=N)/C(=C\c3ccc(OC(=O)c4ccco4)c(OC)c3)C(=O)N=C2S1,54.2 µM (active),–
COc1ccc(OC)c(CCNC(=O)Cn2sc3nc(C)cc(C)c3c2=O)c1,–,11.8%
CCOC(=O)C1=C(O)C(=O)N(Cc2cccnc2)C1c1ccc(OC)cc1 (stereo unspecified),–,-22.7%

# — PubChem BioAssay AID2501 (Southern Research Specialized Biocontainment Screening …, 2010)
